Measurements reported in PubChem BioAssay AID1508600 (Functional Genomics Laboratory (NCATS/FGL), 2020).
The campaign covered roughly 53,000 sequences. About 3,700 (7%) were called active. Shown is part of a subset that was picked to be rich in actives. Values without a mark were called inactive.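 Rule for the calls: active = gene knockdowns whose robust z-score for IL-1 alpha signal is at least 2 or at most -2, so actives lie on both sides; inactive = the rest.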

Experiment: Components of the Cytosolic LPS Sensing Pathway: Gene Identification via Genome-wide siRNA Screen;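 note: robust z of the log signal after scaling to non-targeting control siRNA wells of the plate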
Settings: RAW264.7 macrophages, IL-1a HTRF, actives lie on both sides, screened at 100 nM (by protocol), cells primed 5 h with Pam3CSK4 first
How it was run: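 IL-1a HTRF of supernatants after 24 hour LipidA transfection of Pam3CSK4-primed (5 hours) RAW264.7 cells, 48h post-siRNA transfection (100 nM). Scores: percent of plate negative-control median, then log-based robust z-score.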

Sequence | z-score
GGACAGCAAGACAGAAAACTT against Csf2rb2 | -0.26
GGAUCUGAGCCUUAACAAGTT against Lpcat3 | 2.92 (active)
GGAUCGAGUUUGGUGUAGATT against Usp10 | -1.39
GGAUUUGGAGCAGGUGGAUTT against Avpr1b | -0.97
GCCUCACAGAUUGAUAAUATT against Akt3 | -1.23
GCUGGAAUGCAAGGGCUUCTT against Gchfr | 1.45
GGAGAUUGAGAACACAAGCTT against Hipk2 | 2.37 (active)
CCAGAUGUCGGCAGAUAACTT against Pold4 | 0.446
GGGAAUACAUUUUAUCUUCTT against Cpox | -0.16
GCACCCAAACUUAAAAUAGTT against Spink10 | -0.69
GCUUGGCUUCAGCAUAUGCTT against Phox2b | -0.867
GGAUAUGCACUGUUUUCAATT against Nudt16 | 2.28 (active)
GGAAUGGAAUACAAAGUCATT against Isg20l2 | -0.305
GGCACGAGGCAGAAUUUUATT against Kctd3 | 0.696
GGGAUUGGGUAUUUUUUAGTT against B4galt1 | -0.432
GGAUCUUCAAUUCGUUGGUTT against Cachd1 | 2.75 (active)
GGAUUCCUGUACAUAUAUUTT against Ube4b | -0.501
GGACUGAAGAAGUGUGUGGTT against Scgb3a2 | 1.66
GCUUCUUCUGUGAACUUCCTT against Olfr854 | -0.939
CCAAGACUCUUUAUUCAACTT against Rasip1 | 0.774
GGUUUUUGCUGAGUCUUGCTT against Olfr299 | 0.00611
GGCAGACAAUCAAUGAAAUTT against Padi4 | -0.451
GGAAUCCUCUAAAUGACCUTT against Vmn1r174 | -1.49
GCCAAGUGAUUGAAAAAACTT against Lnpk | -0.423
GGAAAGAGAUUCUCUUCUATT against Nsun2 | -1.2
GCAUCAUUUUAACACUUCUTT against Tubd1 | -0.0435
GCCAGUUAUCACUUAACCCTT against Cmc1 | -0.514
CGCAAGAGUUCCUUUUUUUTT against Sla | 0.671
GGGCUGAUGCUUAAACAAATT against Vmn1r72 | -2.19 (active)
GGCUCUGGGUGGUAUUCAUTT against Slc5a2 | -0.637
